Laboratory results reported in PubChem BioAssay (NCI).
Values joined by “and” are separate entries in the source; they are usually repeats but may differ in a detail not shown here. Equal values may be shown once. Compounds without any hit were thinned out: in the full panel of roughly 83,000, 20% have a hit.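 Treatment: one concentration, 48 hours, 96-well format. Scoring: percent growth, with anything below 10 considered active.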 Active and inactive are the calls of the source.

Columns and labels:
Assay in all cases: NCI-60 one-dose screen, 48 h (100 = growth as untreated, 0 = no growth, -100 = all killed)
Settings in all cases: 10 µM unless noted
T-47D breast = tested on: T-47D breast
BT-549 breast = tested on: BT-549 breast
MDA-MB-435 melanoma = tested on: MDA-MB-435 melanoma
SW-620 colon = tested on: SW-620 colon
MCF7 breast = tested on: MCF7 breast
HCT-116 colon = tested on: HCT-116 colon
HCC-2998 colon = tested on: HCC-2998 colon
KM12 colon = tested on: KM12 colon

Measured: growth

CC(=O)N1N=C(c2cc3ccccc3oc2=O)CC1c1cn(-c2ccccc2)nc1-c1ccc(C)cc1 (stereo not given)
inactive: T-47D breast 96.4% | BT-549 breast 117% | MDA-MB-435 melanoma 102% | SW-620 colon 98.8% | MCF7 breast 90.8% | HCT-116 colon 92.1% | HCC-2998 colon 106% | KM12 colon 98.6%

COc1cc(/C=C2/C(=O)Nc3ccc(Cl)cc32)ccc1OCc1ccc(Cl)cc1
inactive: T-47D breast 80.5% | BT-549 breast 101% | MDA-MB-435 melanoma 91.3% | SW-620 colon 59.7% | MCF7 breast 49% | HCT-116 colon 47.9% | HCC-2998 colon 107% | KM12 colon 100%

CC1=C(SCC(=O)OCCCCCC(C)C)C(=O)c2ccccc2C1=O
inactive: T-47D breast 74.3% | BT-549 breast 94.4% | MDA-MB-435 melanoma 102% | SW-620 colon 99.3% | MCF7 breast 72.1% | HCT-116 colon 89.7% | HCC-2998 colon 110% | KM12 colon 91.2%

CCCc1[nH]c(-c2cc(N)ccc2Cl)c2c1C(=O)CCCC2
inactive: T-47D breast 75.7% | BT-549 breast 111% | MDA-MB-435 melanoma 99.5% | SW-620 colon 105% | MCF7 breast 87.1% | HCT-116 colon 95.2% | HCC-2998 colon 101% | KM12 colon 93.7%

C[C@H](Nc1ncnc2ccc(-c3cnc(Cl)c(NS(C)(=O)=O)c3)cc12)c1ccccc1
active: T-47D breast -53.2% | BT-549 breast -61.5% | MDA-MB-435 melanoma -40% | SW-620 colon 1.48% | MCF7 breast 2.5% | HCT-116 colon -61.4% | HCC-2998 colon -77.3% | KM12 colon -79%

COc1ccc(C2CC(c3cccc(OCCCCOc4cccc(C5=NN(C(C)=O)C(c6ccc(OC)cc6)C5)c4)c3)=NN2C(C)=O)cc1 (stereo not given)
inactive: T-47D breast 40.1% | BT-549 breast 69.8% | MDA-MB-435 melanoma 60.3% | SW-620 colon 87.1% | MCF7 breast 39.9% | HCT-116 colon 47.3% | HCC-2998 colon 83.1% | KM12 colon 70.5%

COc1ccc2[nH]cc(-c3nn4cc(-c5ccncc5)nc4s3)c2c1
inactive: BT-549 breast 74.8% | MDA-MB-435 melanoma 90.2% | SW-620 colon 66.3% | MCF7 breast 11.2% | HCT-116 colon 52.8% | HCC-2998 colon 81.4% | KM12 colon 64.1%
active: T-47D breast 7.81%

Cc1ccc2c(n1)C(=O)C(Cl)=C(Nc1cccc(C)c1C)C2=O
inactive: BT-549 breast 44% | HCC-2998 colon 51.6% | KM12 colon 26.1%
active: T-47D breast -56.7% | MDA-MB-435 melanoma -86.5% | SW-620 colon -9.92% | MCF7 breast -59.3% | HCT-116 colon -42.9%

Cc1cc(Br)ccc1-n1cc(C#N)c(N)c1C(=O)c1ccc(Br)cc1
inactive: T-47D breast 101% | BT-549 breast 89.8% | MDA-MB-435 melanoma 100% | SW-620 colon 117% | MCF7 breast 95.2% | HCT-116 colon 88.6% | HCC-2998 colon 110% | KM12 colon 107%

CN(C)CC(=O)Nc1nc(-c2cccc(NS(=O)(=O)c3cccc4c(N(C)C)cccc34)c2)cs1
inactive: T-47D breast 56.9% | BT-549 breast 87.8% | MDA-MB-435 melanoma 99% | SW-620 colon 105% | MCF7 breast 68.3% | HCT-116 colon 80.1% | HCC-2998 colon 85.8% | KM12 colon 94.1%

O=C(/C=C/c1csc(Br)n1)NO
inactive: BT-549 breast 80.7% | SW-620 colon 10.2% | MCF7 breast 24.6% | HCC-2998 colon 29.2% | KM12 colon 34.9%
active: T-47D breast 8.14% | MDA-MB-435 melanoma 5.36% | HCT-116 colon 5.92%

CC(C)(C)OC(=O)Nc1ccc(-c2cccc(Oc3ccc4nnc(Cl)n4n3)c2)cc1
inactive: T-47D breast 59.3% | BT-549 breast 58.8% | MDA-MB-435 melanoma 83.7% | SW-620 colon 97.3% | MCF7 breast 74.8% | HCT-116 colon 43.9% | HCC-2998 colon 109% | KM12 colon 88.2%

O=[N+]([O-])c1ccc(NC(=S)NNC(=S)Nc2ccc(Br)cc2)cc1
inactive: T-47D breast 73.3% | BT-549 breast 103% | MDA-MB-435 melanoma 99% | SW-620 colon 91.1% | MCF7 breast 70.1% | HCT-116 colon 90.6% | HCC-2998 colon 53.7% | KM12 colon 55.4%

CC(=O)N(O)CCCCCNC(=O)CCC(=O)N(O)CCCCCNC(=O)CCC(=O)N(O)CCCCCN(CCCCCCCCCC[P+](c1ccccc1)(c1ccccc1)c1ccccc1)CCCCCCCCCC[P+](c1ccccc1)(c1ccccc1)c1ccccc1
active: T-47D breast -4.99% | BT-549 breast -30.7% | MDA-MB-435 melanoma 4.44% | MCF7 breast 5.05% | HCT-116 colon 3.76% | HCC-2998 colon 4.2% | KM12 colon 4.3%
inactive: SW-620 colon 12.2%

CCCCN1C(=O)/C(=c2\sc3n(c2=O)C2C(NN=3)N(CC)C(=O)N2CC)c2cccc(C)c21 (stereo not given)
active: MDA-MB-435 melanoma -31%
inactive: T-47D breast 41.4% | BT-549 breast 82.4% | SW-620 colon 39.7% | MCF7 breast 21.1% | HCT-116 colon 24.8% | HCC-2998 colon 61.1% | KM12 colon 33.3%

CCCc1cc2cc(-n3nc(CC)c4c3CC(C)(C)CC4=O)cc(NC3CCC(O)CC3)c2c(=O)[nH]1 (stereo not given)
inactive: T-47D breast 29.6% | BT-549 breast 38.7% | SW-620 colon 12.3% | MCF7 breast 17.7% | KM12 colon 15.4%
active: MDA-MB-435 melanoma 0.0389% | HCT-116 colon 6.5% | HCC-2998 colon 8.95%

N#Cc1c(-c2cccs2)c(C#N)c(=O)n(Cc2nc3ccccc3[nH]2)c1N
inactive: T-47D breast 74.8% | BT-549 breast 102% | MDA-MB-435 melanoma 110% | SW-620 colon 95.6% | MCF7 breast 66.1% | HCT-116 colon 100% | HCC-2998 colon 116% | KM12 colon 102%

CNC(=O)c1cc(-c2ccc(NC(=S)Nc3cccc(C(F)(F)F)c3)cc2)nc2cccnc12
inactive: T-47D breast 102% | BT-549 breast 104% | MDA-MB-435 melanoma 95.9% | SW-620 colon 96.8% | MCF7 breast 80.3% | HCT-116 colon 103% | HCC-2998 colon 116% | KM12 colon 98.8%

O=C(CCCCCCNC(=O)C(O)(O)C(F)(F)F)Nc1nc2ccccc2s1
active: MDA-MB-435 melanoma 4.88% | SW-620 colon 4.75% | MCF7 breast 9.8% | HCT-116 colon 2.81% | HCC-2998 colon -39.8% | KM12 colon 7.52%
inactive: T-47D breast 12.1% | BT-549 breast 13%

Oc1ccc(-c2nc3ccc(/C(=N\N=C\c4ccc(Cl)cc4)c4ccccc4)cc3[nH]2)cc1
inactive: T-47D breast 79.9% | BT-549 breast 94.3% | MDA-MB-435 melanoma 84.4% | SW-620 colon 88.5% | MCF7 breast 53.1% | HCT-116 colon 82.6% | HCC-2998 colon 91.9% | KM12 colon 74%

O=C(CCl)Nc1ccc(NC(=O)c2cc(Cl)ccc2O)c(Cl)c1
inactive: T-47D breast 81.3% | BT-549 breast 65.8% | MDA-MB-435 melanoma 66% | SW-620 colon 35.2% | MCF7 breast 29.1% | HCT-116 colon 39% | HCC-2998 colon 105% | KM12 colon 75.8%

CCCCc1nc2c(N)nc3ccccc3c2n1Cc1ccc(OC)cc1
inactive: T-47D breast 65.3% | BT-549 breast 72% | MDA-MB-435 melanoma 84% | SW-620 colon 68.6% | MCF7 breast 59.7% | HCT-116 colon 32.5% | HCC-2998 colon 85.5% | KM12 colon 83.1%

CCOC(=O)C(=O)Nc1ccc2c(ccn2C(=O)c2cccc(F)c2)c1
inactive: T-47D breast 99.1% | BT-549 breast 88.8% | MDA-MB-435 melanoma 100% | SW-620 colon 98.7% | MCF7 breast 89.6% | HCT-116 colon 102% | HCC-2998 colon 103% | KM12 colon 98.2%

NS(=O)(=O)c1ccc(Nc2nc(N/N=C/C=C/c3ccccc3)nc(Nc3ccccc3)n2)cc1
inactive: T-47D breast 18.9% | BT-549 breast 65.9% | MDA-MB-435 melanoma 51.6% | SW-620 colon 51.1% | MCF7 breast 16% | HCT-116 colon 29.5% | HCC-2998 colon 38.3% | KM12 colon 55.4%

O=C1C(SCc2ccccc2)=C(Cl)CN1c1ccccc1
inactive: T-47D breast 88% | BT-549 breast 108% | MDA-MB-435 melanoma 96.8% | SW-620 colon 102% | MCF7 breast 40.6% | HCT-116 colon 88.5% | HCC-2998 colon 103% | KM12 colon 98.3%

CC1=C(C)C(=O)C(Nc2ccc(C)c(C)c2)=C(Br)C1=O
inactive: T-47D breast 41.6% | BT-549 breast 100% | MDA-MB-435 melanoma 103% | SW-620 colon 103% | MCF7 breast 64.2% | HCT-116 colon 34.7% | HCC-2998 colon 96.4% | KM12 colon 99.8%

CCCCCCCCCC(=O)NC(C)(C)C(=O)N1CCC[C@H]1C(=O)N[C@@H](CC(C)C)C(=O)N[C@@](C)(CC)C(=O)N[C@@H](CCC(N)=O)C(=O)N[C@H](CCC(N)=O)C(=O)NC(C)(C)C(=O)NC(C)(C)C(=O)N[C@@H](CCC(N)=O)C(=O)N[C@H](CC(C)C)C(=O)N[C@H](CO)CC(C)C
active: T-47D breast -34.9% and -12.9% | BT-549 breast -84.8% and -76.9% | MDA-MB-435 melanoma -60.3% and -95.4% | SW-620 colon -83.6% and -50.6% | MCF7 breast -83.8% and -76.9% | HCT-116 colon -67.5% and 1.05% | HCC-2998 colon -89.2% and -59.5% | KM12 colon -89.6% and -89.8%

Cn1cc(-c2cc3ncnc(Nc4ccc(NC(=O)Nc5cc(C(C)(C)C)on5)cc4)c3s2)cn1
inactive: BT-549 breast 16.4% | MDA-MB-435 melanoma 17.5% | SW-620 colon 24.4% | MCF7 breast 18.5% | HCT-116 colon 12.7% | HCC-2998 colon 74.1% | KM12 colon 15.7%
active: T-47D breast 1.81%

Cc1[nH]c(C(=O)Nc2ccc(C(=O)NCC3CCNCC3)cc2OC(C)C)c(Cl)c1Cl
inactive: T-47D breast 77.6% | BT-549 breast 92.6% | MDA-MB-435 melanoma 72.2% | SW-620 colon 33.6% | HCT-116 colon 33.2% | HCC-2998 colon 55.3% | KM12 colon 56%
active: MCF7 breast -76.3%

O=C1Nc2ccc(F)cc2/C1=C\C(=O)c1ccc(NS(=O)(=O)c2ccccc2)cc1
inactive: T-47D breast 96.7% | BT-549 breast 111% | MDA-MB-435 melanoma 92.5% | SW-620 colon 43.1% | MCF7 breast 22.5% | HCT-116 colon 56.9% | HCC-2998 colon 116% | KM12 colon 102%
